Inconclusive results are not listed. Values without a mark were called inactive. Active and inactive are the calls of the source. The call rests on the fitted dose curve; in most records, active means well fitted curve in the direction sought with a large enough effect; inconclusive means small, poorly fitted or top-dose-only effect, or another doubt; inactive means no such curve, though single readings can be large; an effect the other way counts as inactive or inconclusive.

Assay [1] is described as follows: qHTS for Inhibitors of the Aldehyde Dehydrogenase Family (ALDH1A2, ALDH1A3, ALDH2, ALDH3A1) (AID 2061307). Further: nearly all actives have a fitted effect of over 50% in size. On Potency: test system not described further here.
The target of assay [2] is Aldehyde dehydrogenase, mitochondrial (Homo sapiens) (UniProt P05091). Kind of assay: qHTS for Inhibitors of the Aldehyde Dehydrogenase Family (ALDH2) Primary screen (AID 2061308). Further: nearly all actives have a fitted effect of over 55% in size. A general note: Quantitative high-throughput screening tests each substance at several concentrations.
The target in assay [3] is Retinal dehydrogenase 2 (Homo sapiens) (UniProt O94788). As to the kind of experiment: qHTS for Inhibitors of the Aldehyde Dehydrogenase Family (ALDH1A2) Confirmation screens (AID 2061314). Further: nearly all actives have a fitted effect of over 65% in size.
The target in assay [4] is Retinaldehyde dehydrogenase 3 (Homo sapiens) (UniProt P47895). As to the kind of experiment: qHTS for Inhibitors of the Aldehyde Dehydrogenase Family (ALDH1A3) Primary screen (AID 2061315).
The target of assay [5] is Aldehyde dehydrogenase 1A1 (Homo sapiens) (UniProt P00352). Kind of assay: qHTS for Inhibitors of the Aldehyde Dehydrogenase Family (ALDH1A1) Confirmatory screens (AID 2061316). Further: nearly all actives have a fitted effect of over 65% in size.
Potency means the concentration at half of the fitted maximal effect.

For `O=C(CN1C(=O)N/C(=C\c2cn(-c3cccc(C(=O)O)c3)cn2)C1=O)Nc1ccccc1Cl`, the Potency result in assay [1], in assay [2], in assay [3], in assay [4] and in assay [5] was “inactive” each time.

Take `O=C(Nc1nc(-c2ccccc2)cs1)c1ccncc1NS(=O)(=O)c1ccc2ccccc2c1`: the Potency in assay [1] is 2.51 µM (active); in assay [3] it was 7.12 µM (active); in assay [5], 8.96 µM (active). The Potency result in assay [2] and in assay [4] was “inactive” throughout.

Take `O=C(O)C1CCN(c2ncc(-c3ccc4c(c3)OCCCO4)s2)CC1`: the Potency was 1.52 µM (active) in assay [1] and 0.447 µM (active) in assay [4]. The Potency entry in assay [2] is “inactive”.

On to `CCOc1ccc(CCNC(=O)c2cc3c(s2)CCC3)cc1OCC`, for which the Potency entry in assay [1], in assay [2] and in assay [4] was “inactive” each time. For the same molecule, the Potency in assay [3] is 14.2 µM (active).

As to `COc1ccc(C2Nc3ccccc3C(=O)N2Cc2ccco2)cc1COc1ccc(NC(C)=O)cc1` (configuration not stated), the Potency entry in assay [1], in assay [2] and in assay [4] was “inactive” in each case.

For the molecule `O=S(=O)(c1ccc2c(c1)OCO2)N1CCN(S(=O)(=O)c2c(F)cccc2F)CC1`, the Potency entry in assay [1], in assay [2] and in assay [4] was “inactive” throughout.

Consider `COc1ccc(OCc2cc(C3Nc4ccccc4C(=O)N3Cc3ccccc3)ccc2OC)cc1` (configuration not stated), for which, in assay [1], the Potency is 5.65 µM (active). The Potency entry in assay [2] and in assay [4] was “inactive” in each case.

Turning to `O=C(NCCCCc1ccccc1)C1CCN(c2nc(-c3ccc(Br)cc3)cs2)CC1`, the results for the Potency in assay [1] and in assay [5] were 3.57 µM (active) and 8.96 µM (active), respectively. Further, the Potency result in assay [2], in assay [3] and in assay [4] was “inactive” each time.

As to `Cc1[nH]c2ccccc2c1C1=C(NCCc2ccc(F)cc2)C(=O)N(C)C1=O`, in assay [1], the Potency is 0.896 µM (active). In addition, the Potency entry in assay [2] and in assay [4] was “inactive” each time.

For `COc1ccc(C2=Nn3c(nnc3-c3cccc(OC)c3OC)SC2)c(OC)c1`, the Potency in assay [1] is 2 µM (active). For the same molecule, the Potency entry in assay [2], in assay [3], in assay [4] and in assay [5] was “inactive” throughout.

In the case of `Cc1ccnc(CC(=S)N2CCN(c3cccc(C(F)(F)F)c3)CC2)c1`, the Potency in assay [1] was 10 µM (active); in assay [3] it was 12.7 µM (active); in assay [5], 10.1 µM (active). The Potency result in assay [2] and in assay [4] was “inactive” each time.

Take `O=S(=O)(c1ccccc1)N1CCN(c2nc(-c3ccc(Br)cc3)cs2)CC1`: the results for the Potency in assay [1] and in assay [5] were 7.98 µM (active) and 10.1 µM (active), respectively. Also, the Potency entry in assay [2], in assay [3] and in assay [4] was “inactive” each time.

Regarding `CC(C)(C)OC(=O)NCCOCCOCCOCCn1ncc2c1CCCC2NC(=O)c1ccccn1` (configuration not stated), the Potency entry in assay [1], in assay [2] and in assay [4] was “inactive” each time.

Turning to `COc1ccc(C2Nc3ccccc3C(=O)N2Cc2ccccn2)cc1COc1ccc(NC(C)=O)cc1` (configuration not stated), the Potency in assay [1] is 6.31 µM (active). Besides, the Potency entry in assay [2] and in assay [4] was “inactive” in each case.

With `N#Cc1c(-c2ccc(Br)cc2)no[n+]1[O-]`, the Potency is 7.98 µM (active) in assay [1], 7.94 µM (active) in assay [2] and 7.12 µM (active) in assay [3]. Also, the Potency entry in assay [4] was “inactive”.

As to `CCOC(=O)c1ccc(-n2cccc2/C=C2\NC(=O)NC2=O)cc1`, the Potency result in assay [1], in assay [2] and in assay [4] was “inactive” throughout.

For `O=[S+]([O-])(Nc1ccc(-c2nc3ccccc3[nH]2)cc1)c1ccc2c(c1)OCO2`, the Potency result in assay [1], in assay [2], in assay [4] and in assay [5] was “inactive” in each case. Also, the Potency in assay [3] is 15.9 µM (active).

Take `FC(F)(F)c1ccc(-c2ccc(CNc3nc(-c4ccccc4C(F)(F)F)nc4ccccc34)cc2)cn1`: the Potency in assay [1] is 8.91 µM (active); in assay [3] it was 25.2 µM (active); in assay [5], 7.98 µM (active). The Potency entry in assay [2] and in assay [4] was “inactive” in each case.

As for `O=C(Nc1cncc(Cc2ccccc2)c1)c1ccc(-c2cccc([N+](=O)[O-])c2)o1`, the Potency in assay [1] is 1.27 µM (active); in assay [3] it was 12.7 µM (active); in assay [5], 3.18 µM (active). Also, the Potency entry in assay [2] and in assay [4] was “inactive” each time.

For the molecule `COc1ccc(C2Nc3ccccc3C(=O)N2Cc2ccccc2)cc1COc1ccc(NC(C)=O)cc1` (configuration not stated), the Potency in assay [1] is 3.18 µM (active). Moreover, the Potency entry in assay [2] and in assay [4] was “inactive” throughout.

With `COc1ccc(C2=Nn3c(nnc3-c3ccc(OC)cc3)SC2)cc1`, the Potency in assay [1] is 7.98 µM (active). Moreover, the Potency entry in assay [2], in assay [3], in assay [4] and in assay [5] was “inactive” in each case.

Consider `CCCCN(C)C(=O)Cn1nc(-c2ccc(Cl)cc2)ccc1=O`, for which the Potency entry in assay [1], in assay [2] and in assay [4] was “inactive” in each case.

For `CNc1oc(-c2c[nH]c3ccccc23)nc1C#N`, the Potency in assay [1] is 11.3 µM (active). Moreover, the Potency result in assay [2], in assay [3] and in assay [4] was “inactive” in each case.

Consider `Cc1cc(C)nc(NC(=S)N2CC3CN(c4ncc(C(F)(F)F)cc4Cl)CC3C2)c1` (configuration not stated), for which the Potency result in assay [1] and in assay [3] was “inactive” each time. Besides, the results for the Potency in assay [2] and in assay [5] were 2.51 µM (active) and 12.7 µM (active), respectively.

In the case of `COc1ccc(C2Nc3ccccc3C(=O)N2Cc2ccccc2OC)cc1COc1ccc(NC(C)=O)cc1` (configuration not stated), the Potency is 2.25 µM (active) in assay [1] and 22.5 µM (active) in assay [5]. Further, the Potency entry in assay [2] and in assay [4] was “inactive” each time.

`O=C(O)c1ccc(-n2cccc2/C=C2\SC(=O)N(Cc3ccc(F)cc3)C2=O)cc1`: the Potency in assay [1] is 7.98 µM (active). Besides, the Potency entry in assay [2] and in assay [4] was “inactive” in each case.

With `COc1ccc(C2Nc3ccccc3C(=O)N2CCc2ccc(Cl)cc2Cl)cc1COc1ccc(NC(C)=O)cc1` (configuration not stated), in assay [1], the Potency is 3.57 µM (active). Further, the Potency result in assay [2] and in assay [4] was “inactive” throughout.

On to `COc1cc(/C=C2\C(=O)Nc3ccccc32)ccc1O`, for which the Potency result in assay [1], in assay [2] and in assay [4] was “inactive” throughout.

As for `CC(C)Oc1cccc(-c2cnc(N3CCC(C(N)=O)CC3)s2)c1`, the Potency result in assay [1], in assay [2] and in assay [4] was “inactive” in each case.

Take `CN(Cc1ccco1)c1ncnc2ccc(-c3ccoc3)cc12`: the Potency entry in assay [1], in assay [2] and in assay [4] was “inactive” each time. In assay [5], the Potency is 12.7 µM (active).

For `N#Cc1nc(Nc2cccc(Cl)c2)nc(NC2CCCC2)n1`, the Potency in assay [1] was 0.708 µM (active). Besides, the Potency result in assay [2] and in assay [4] was “inactive” each time.

Turning to `Cc1nc(-c2ccccc2)oc1-c1ccc2ncnc(NCc3ncc[nH]3)c2c1`, the Potency result in assay [1], in assay [2] and in assay [4] was “inactive” each time.

The values are drawn from PubChem BioAssay (NCATS).
